CTSL1 counter-1: Fasciola hepatica cathepsin L1 inhibitors, primary screen, counter-screen for PFM18AAP inhibitor project, biochemical, QFRET, fluorogenic peptide substrate; recombinant F. hepatica cathepsin L1, Z-Leu-Arg-MCA fluorescence; inhibition, % at 5.96 µM; 300,000 compounds, 0.49% hits;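 active = inhibition above the mean of all tested compounds plus 3 SD, set per screening campaign, cut at about 17% in these data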;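 also: 0% = plate median of test compound wells and 100% = 1 µM Z-Phe-Ala-diazomethylketone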
Rin1 Abl inh: inhibitors of Rin1-Abl protein binding, primary screen, biochemical, TR-FRET | Tyrosine-protein kinase ABL1 (Homo sapiens) + Ras and Rab interactor 1 (Homo sapiens), … | inhibition, % at 7.35 µM | 360,000 compounds, 0.4% hits | AID 588664, 2011; in the data active = inhibition above about 5%, passing the limit was not always enough
Calb FLC: C. albicans growth inhibition with fluconazole, primary screen, CaCi-2 strain, Alamar Blue fluorescence; C. albicans CaCi-2 (fluconazole-resistant clinical isolate) + fluconazole, 48 h; growth inhibition, % (test concentration not listed); 300,000 compounds, 0.57% hits;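 active = growth inhibition above about 58% in most replicates, limit read from the data, passing the limit was not always enough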;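 also: all wells also contain fluconazole at 8 µg/ml as a sub-toxic cotreatment; 0% = median of DMSO wells and 100% = median of geldanamycin control wells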
PfM18AAP inh-1: PfM18AAP inhibitors, malaria aminopeptidase, primary screen, biochemical, QFRET, recombinant enzyme; M18 aspartyl aminopeptidase (Plasmodium falciparum 3D7); H-Glu-NHMec fluorogenic cleavage; inhibition, % at 7.35 µM; 290,000 compounds, 1.2% hits;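 active = inhibition above the campaign mean inhibition over all tested compounds plus 3 SD, cut at about 28% in these data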;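 also: 0% = plate median of test compound wells and 100% = 2 mM ZnCl2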
PfM18AAP inh-2: PfM18AAP inhibitors, malaria aminopeptidase, confirmation, biochemical, QFRET, recombinant enzyme, triplicate | shares compounds with PfM18AAP inh-1 | H-Glu-NHMec fluorogenic cleavage | 2,400 compounds, 28% hits | inhibition, % at 7.35 µM;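 active = mean inhibition over replicate wells above the hit cutoff set for the earlier primary screen, cut at about 29% in these data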;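 also: 0% = median of test compound wells and 100% = 2 mM ZnCl2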
CTSL1 counter-2: cathepsin L1 inhibitors, retest, confirmation, counter-screen for PFM18AAP inhibitor project, biochemical, QFRET, triplicate; shares compounds with PfM18AAP inh-1; purified cathepsin L1, Z-Leu-Arg-MCA fluorescence; inhibition, % at 5.96 µM; 2,400 tested, under 10 active; AID 2178, 2009;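 active = average inhibition across replicates above the hit cutoff set in the earlier primary screen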;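 also: 0% = median of test compound wells and 100% = Z-Phe-Ala-diazomethylketone 1 µM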
The depositor's hits bear a star; ? = inconclusive; nt = not tested or not shown. Shown are actives, neighbours in structure and some others; about 2.1% of the full set was active somewhere.

SMILES | CTSL1 counter-1 | Rin1 Abl inh | Calb FLC | PfM18AAP inh-1 | PfM18AAP inh-2 | CTSL1 counter-2
CC1=C(C(=O)Nc2cc(C(=O)N(C)Cc3ccccc3)ccc2C)SCCO1 | -1.3 | 0.0 | -12.4 | -0.7 | nt | nt
Cc1nnc(N/N=C/c2cc([N+](=O)[O-])c(N3CCC(C)CC3)cc2N2CCC(C)CC2)n1N | 1.9 | -2.9 | -10.4 | 50.1* | -30.5 | -0.7
COc1ccc(-c2coc3c(C(=O)NCC4CC4)cccc23)c(C)c1 | nt | -0.7 | nt | nt | nt | nt
NNC(=O)CP(=O)(c1ccccc1)c1ccccc1 | -0.9 | -1.8 | -6.8 | nt | nt | nt
O=C1S/C(=C\C=C\c2ccco2)C(=O)N1c1ccc(O)cc1 | 5.4 | -1.6 | 0.0 | 39.1* | -38.9 | 11.5
O=C(C1CCCN1S(=O)(=O)c1cccc2nsnc12)N1CCN(c2ccc(F)cc2)CC1 (centres undefined) | 1.3 | -0.1 | -0.2 | -8.4 | nt | nt
N#Cc1ccc(C(=O)Nn2cnnc2)cc1 | -6.6 | 2.9 | -3.4 | 45.0* | 27.0 | -3.1
Cc1noc(C)c1C(=O)NNc1cc(Cl)ccc1Cl | 1.4 | -0.3 | -1.0 | 36.1* | 8.7 | -2.8
Oc1ccc(/C=N/Nc2nn3cnnc3c3ccccc23)cc1 | -4.5 | -6.5 | 9.4 | 32.9* | -58.0 | 2.3
Cc1ncc(CO)c(/C=N/NC(=O)c2ccccc2Br)c1O | 1.3 | -3.0 | 11.4 | 34.8* | -14.1 | 3.7
CN(CC(=O)Nc1n[nH]c(=S)s1)S(=O)(=O)c1cccc2cccnc12 | 2.7 | 0.3 | -9.9 | 51.5* | 20.8 | -0.1
CCOC(=O)c1sc(N/N=C/c2cc(Br)c(O)c(OC)c2)nc1C | 3.7 | -2.2 | 28.5 | 36.8* | 11.1 | -2.5
COc1ccc(N2CCN(CC(=O)c3ccc(O)cc3O)CC2)cc1 | 1.6 | -2.6 | -2.0 | 37.1* | -5.8 | -2.0
Clc1ccccc1-c1csc(Nc2cccnc2)n1 | 0.7 | 2.5 | -3.1 | 38.6* | -45.8 | 1.5
Cc1cccc2sc(NNC(=O)C3COc4ccccc4O3)nc12 (centres undefined) | 9.1 | -1.8 | 2.3 | 36.4* | -23.0 | 1.9
C=CCNC(=O)c1ccc2nc(Cc3ccc(OC)cc3)oc2c1 | 7.8 | 2.1 | 2.3 | -7.0 | nt | nt
CCCOC(=O)C[N+](C)(C)CCOC1CC2CCC1(C)C2(C)C (centres undefined) | -6.0 | -2.6 | -7.8 | -16.0 | nt | nt
Oc1ccc(C=NNc2ccccn2)c(O)c1 | nt | 3.4 | nt | nt | nt | nt
FC(F)Oc1ccc(NC(=S)Nn2cnnc2)cc1 | 4.7 | -0.2 | -9.5 | 80.3* | 65.6* | -1.9
O=C(Nc1ccccc1C(F)(F)F)c1cc2ncc(CCCl)cn2n1 | -3.2 | 0.5 | -4.2 | 0.4 | nt | nt
O=C(CCS(=O)(=O)c1ccc(F)cc1)Nc1nc(-c2ccncc2)cs1 | 1.6 | -1.6 | ? | 52.4* | 18.5 | 0.9
COc1ccc(C(=O)COC(=O)CN2CC(=O)Oc3ccccc32)cc1Br | -0.4 | 1.5 | nt | 16.8 | nt | nt
COCc1c(C(N)=O)nnn1-c1nonc1N | -2.1 | 0.4 | 6.4 | -8.8 | nt | nt
C/C(=N\Nc1ccc2nncn2n1)c1cccs1 | 14.9 | -4.5 | 2.6 | 40.3* | -15.8 | -0.4
Cc1ccc(CSCCNS(C)(=O)=O)cc1 | 2.3 | 1.3 | -1.3 | 2.0 | nt | nt
SMILES | CTSL1 counter-1 | Rin1 Abl inh | Calb FLC | PfM18AAP inh-1 | PfM18AAP inh-2 | CTSL1 counter-2
CC(C)(C)C(=O)/C=C/Nc1ccccc1O | -0.7 | -3.5 | -6.6 | 42.1* | 2.8 | -1.3
COc1nnc(-c2ccc(C)c(S(=O)(=O)NC(C)C)c2)c2ccccc12 | 3.5 | 0.7 | 18.1 | 8.2 | nt | nt
CCCCCCCCn1ccc(=N)cc1 | 0.0 | 1.5 | 1.3 | -13.0 | nt | nt
O=C(Nc1cc(Cl)ccc1Cl)Nn1cnnc1 | nt | 6.2 | 31.9 | 87.5* | 89.4* | 4.7
CC(C)(C)NC(=O)Nc1ccc(F)c(Cl)c1 | -2.3 | -1.8 | 9.6 | 1.4 | nt | nt
COc1ccc(-[n+]2c(C)cc(/C=C3\Sc4ccccc4N3C)cc2C)cc1 | 8.5 | -19.4 | -6.5 | 45.2* | -24.8 | 0.6
Cc1ccc(/C=C/C(=O)Nn2cnnc2)cc1 | -0.4 | -0.8 | 22.0 | 41.2* | 51.3* | -5.7
COc1ccc(OC)c(C2NC(=S)NC3=C2N2CCC3CC2)c1 (centres undefined) | 2.3 | 4.6 | -6.4 | 44.0* | -49.0 | 1.5
CCCCN(C)C(=O)c1ccc(Nc2nc(C(N)CCc3ccccc3)cs2)nc1 (centres undefined) | nt | 2.8 | nt | nt | nt | nt
Cc1c(Cl)ccc2c(C(=O)NC(C)c3ccncc3)cc(-c3ccncc3)nc12 (centres undefined) | 8.1 | nt | 7.5 | -3.7 | nt | nt
NC(=O)CC1Nc2cccc3cccc(c23)NC1=O (centres undefined) | 2.0 | -0.8 | 27.1 | 51.8* | -51.7 | 0.9
S=c1[nH]nc(Cn2nnc3ccccc32)n1-c1ccc(Cl)cc1 | -6.0 | 1.2 | -3.7 | 38.9* | 4.3 | 2.2
CCCC(C)NC(=O)CN(Cc1ccco1)S(=O)(=O)c1ccccc1 (centres undefined) | nt | -2.6 | nt | nt | nt | nt
Cc1ccc(S(=O)(=O)N(C)C[C@@H]2Oc3ccc(NC(=O)Nc4cccc5ccccc45)cc3C(=O)N([C@H](C)CO)C[C@H]2C)cc1 | nt | -0.8 | nt | nt | nt | nt
O=C(Nn1cnnc1)c1cccc(S(=O)(=O)N2CCOCC2)c1 | 5.9 | 2.5 | 1.9 | 38.2* | 32.9* | -0.5
C/C(=N\NC(=O)c1ccccc1C)c1cccc([N+](=O)[O-])c1 | 6.7 | -2.4 | -1.0 | 4.5 | nt | nt
NC(=O)c1ccc(N2CCN(c3ccccc3O)CC2)c([N+](=O)[O-])c1 | -0.8 | 3.7 | 2.3 | 36.4* | -7.9 | -4.0
Oc1ccc(/C=N/N(Cc2ccccc2)c2ccccc2)c(O)c1O | nt | 7.5 | -7.7 | 49.6* | -18.8 | -1.8
CC(C)c1ccc(C(=O)NNC(=O)C2C3CCC(C3)C2C(=O)O)cc1 (centres undefined) | -0.6 | nt | 11.7 | 0.4 | nt | nt
CCCCC(=O)Nc1cnc(NC(=O)c2ccco2)cc1C | -1.2 | -2.0 | 3.3 | -2.4 | nt | nt
O=C(CNC(=O)c1ccccc1F)N/N=C/c1ccc2c(c1)OCO2 | 3.5 | -3.4 | 2.3 | -11.0 | nt | nt
CCN(CC(=O)Nc1ccc(S(=O)(=O)N2CCCCC2)cc1)Cc1ccccc1 | 0.8 | -1.3 | -8.1 | nt | nt | nt
O=C(O)CCC(=O)Nc1ccc(N2CCCCCC2)cc1 | 0.2 | -0.7 | 1.2 | 43.8* | -1.0 | 1.1
O=C(CSc1nnnn1C1CC1)N1CCN(Cc2ccccc2F)CC1 | nt | 1.0 | nt | nt | nt | nt
COc1cc(/C=N/N2C(C)CCCC2C)cc(OC)c1O (centres undefined) | -0.9 | 4.7 | 0.9 | 39.2* | -31.4 | -7.8
Cc1ccc(C(=O)Nc2cccnc2Cl)cc1Cl | 4.3 | 2.4 | 3.5 | -3.0 | nt | nt
Cc1cc(C(=O)Nn2cnnc2)ccc1[N+](=O)[O-] | 0.1 | -2.5 | 6.9 | 46.2* | 51.1* | 5.7
